Assay outcomes: PubChem BioAssay, several laboratories
This is a sample that favours compounds with a hit; in the whole collection about 1.3% have one here.
sEH act: increases human soluble epoxide hydrolase activity; AID 717; activation, % at 2 µM; actives 0.04% (n = 91,000); P34913; purified human sEH enzymatic activity, activator screen; in the data active means activation above about 37%
PLAP act: human PLAP activation. actives 1.2% (n = 96,000). purified PLAP enzyme, luminescent substrate read-out; stronger effect = higher value. AID 696. activation fold at 20 µM; in the data active means activation fold above about 2
sEH inh: blocks human soluble epoxide hydrolase activity. actives 0.34% (n = 91,000). recombinant human sEH enzymatic activity assay. inhibition, % at 2 µM; in the data active means inhibition above about 80%
BAP1 block: inhibitors of human BAP1 deubiquitinase. calls only at 20 µM. actives 0.48% (n = 72,000). AID 436. Q92560. recombinant BAP1, Ub-AMC hydrolysis fluorescence kinetic; stronger effect = lower value;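 active means activity remaining at or below 50% of control, provided the compound also passes the data quality filters; inactive means the rest, including low values that fail the filters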;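 further: 100% = DMSO wells rate and 0% = substrate alone blank rate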
Target sequence (Q92560 whole entry, looked up): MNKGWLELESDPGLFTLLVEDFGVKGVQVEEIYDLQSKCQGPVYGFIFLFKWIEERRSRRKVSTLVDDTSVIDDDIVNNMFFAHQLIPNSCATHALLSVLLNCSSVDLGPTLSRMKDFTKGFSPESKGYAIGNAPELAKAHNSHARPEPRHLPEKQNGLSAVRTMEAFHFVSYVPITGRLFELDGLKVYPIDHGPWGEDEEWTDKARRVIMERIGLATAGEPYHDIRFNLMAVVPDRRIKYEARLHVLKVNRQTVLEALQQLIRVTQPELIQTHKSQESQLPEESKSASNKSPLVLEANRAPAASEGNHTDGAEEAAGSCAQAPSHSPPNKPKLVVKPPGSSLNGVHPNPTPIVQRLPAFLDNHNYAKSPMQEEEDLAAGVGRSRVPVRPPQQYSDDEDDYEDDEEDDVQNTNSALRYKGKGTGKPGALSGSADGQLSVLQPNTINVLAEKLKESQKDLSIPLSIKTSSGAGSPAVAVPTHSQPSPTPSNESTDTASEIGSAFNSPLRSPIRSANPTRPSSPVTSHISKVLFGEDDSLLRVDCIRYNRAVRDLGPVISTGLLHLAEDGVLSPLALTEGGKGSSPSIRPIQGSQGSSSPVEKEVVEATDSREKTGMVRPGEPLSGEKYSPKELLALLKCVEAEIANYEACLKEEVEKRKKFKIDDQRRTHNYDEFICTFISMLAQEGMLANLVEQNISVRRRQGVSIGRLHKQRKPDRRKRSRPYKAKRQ
Numbers without * were called inactive; i = inactive; x = no result shown; + = active, no number.

SMILES | sEH act | PLAP act | sEH inh | BAP1 block
COc1ccc2oc(=Nc3cccc(F)c3)c(-c3nc4ccccc4[nH]3)cc2c1 | x | x | x | i
COc1cc(C(Nc2ccccn2)c2ccc3ccc(C)nc3c2O)cc(OC)c1O (stereo not given) | x | 2* | x | i
O=C(Cc1ncn[nH]1)NCCc1ccccc1 | 4 | 2.4* | -7 | i
Cc1ccc(-n2ncc3c(NCc4cccnc4)ncnc32)c(C)c1 | x | x | x | i
CCC(C)NC(=O)Nc1ccc2c(c1)N(C)C(=O)c1ccccc1S2 (stereo not given) | -88 | 4.4 | 88* | x
Cc1ccc([N+](=O)[O-])cc1NC(=O)c1ccc(Cl)c(S(=O)(=O)N2CCOCC2)c1 | x | x | x | i
CC1CCCN(S(=O)(=O)c2ccc(C(=O)Nc3nnc(-c4ccccc4Cl)o3)cc2)C1 (stereo not given) | -82 | 1.4 | 82* | i
Cn1c(=O)[nH]c(=O)c2c1nc1n2CC(O)CN1c1cccc2ccccc12 (stereo not given) | x | x | x | i
COc1cc(/C=N/N2C(=O)CSC2=S)ccc1O | 5 | 2.2* | -7 | x
Cn1c(NC(=O)c2cccnc2)nc2ccccc21 | -2 | 2* | 1 | i
CCCCCc1c(C)nc(Nc2nc(C)c3cc(OC)ccc3n2)[nH]c1=O | x | 2* | x | i
O=C(O)c1ccccc1C(=O)Nc1ccc(N2C(=O)C3C4CCC(C4)C3C2=O)cc1 (stereo not given) | x | x | x | i
Cc1cc(NC(c2ccc(Cl)cc2)c2ccc3cccnc3c2O)no1 (stereo not given) | 3 | 2* | -4 | x
CC(C)C12CN3CC(C(C)C)(CN(C1)C3c1ccccc1)C2O (stereo not given) | 39* | 1.1 | -40 | i
O=C(NC12CC3CC(CC(C3)C1)C2)N1CCC(O)(c2ccc3c(c2)OCO3)CC1 | -88 | 1 | 88* | i
Cc1ccc(-c2nnc(SCc3nc4ccccc4[nH]3)n2Cc2ccco2)cc1 | 4 | 1 | -3 | x
COc1cccc(CNC(=O)C2CCN(Cc3cnn(-c4ccccc4)c3-n3cccc3)CC2)c1 | -73 | 2.2* | 73 | i
Cc1ccc(S(=O)(=O)Nc2cc(S(=O)(=O)c3ccc(Cl)cc3)c(O)c3ccccc23)cc1 | x | x | x | i
O=C(CSc1nnc(CCc2nc3ccccc3[nH]2)n1-c1ccccc1)NCc1ccccc1 | -7 | x | 5 | x
CC1(C)CC(NCC(=O)N2c3ccccc3Sc3ccc(Cl)cc32)CC(C)(C)N1 | x | x | x | i
CC1(C)Cc2ccccc2C(Nc2ccc(Cl)cc2)=N1 | x | x | x | i
N#C/C(=C(/O)CSc1nnc(Cc2cccs2)n1C1CCCCC1)c1nc2ccccc2[nH]1 | x | 2.7* | x | x
COc1ccc(N2CC(O)=C(c3nc(C)cs3)C2=N)cc1 | x | 2* | x | x
CCC1CCCCN1CCCNC(=O)c1cn(CC(C)C)c(=O)c2cc(OC)c(OC)cc12 (stereo not given) | -42 | 2* | 42 | x
Cc1ccc(NC(=O)NC(=O)N(c2ccc(Cl)cc2)S(C)(=O)=O)cc1 | x | x | x | i
SMILES | sEH act | PLAP act | sEH inh | BAP1 block
COc1cc(C(c2c(C)[nH][nH]c2=O)c2c(C)[nH][nH]c2=O)ccc1OCc1ccc([N+](=O)[O-])cc1 | -3 | 2.6* | 4 | x
CCCCCn1c(SCCc2ccccc2)nc2c1c(=O)[nH]c(=O)n2C | -4 | 1 | 5 | i
CC(C)(C)Nc1cccccc1=NCc1ccccc1 | x | x | x | i
CCOc1ccc(NC(=O)c2ccc(F)c(S(=O)(=O)N3CCN(c4ccccn4)CC3)c2)cc1 | -86 | 1 | 86* | i
CCOc1ccc2nc(NC(=O)c3cnc(C)cn3)sc2c1 | 10 | 2.6* | -12 | x
Cc1cc(C(=O)O)ccc1N/C=C1\CCCC(C)C1=O (stereo not given) | -8 | 1.1 | 8 | x
Cc1nn(C)c(C(=O)NNC(=S)Nc2ccc(F)cc2)c1[N+](=O)[O-] | 12 | x | -10 | x
O=C(CCc1ccccc1)Nc1ccncc1 | 2 | 1 | 0 | i
Cc1nn(CC(=O)NCC#N)c(C)c1[N+](=O)[O-] | x | x | x | i
CCCC(=O)Nc1ccc(C(=O)NNC(=S)NC(=O)c2cccs2)cc1 | 0 | 2.4* | -3 | x
Cc1cc2c3c(c1)C(C)(c1ccccc1)CC(C)(C)N3C(=O)C21C(C#N)=C(N)OC2=C1C(=O)CC(C)(C)C2 (stereo not given) | 3 | 2* | -4 | x
O=C(Nc1cccc2ccccc12)c1ccc(OC(=S)N2CCOCC2)cc1 | -88 | 1 | 88* | x
COc1ccccc1CNc1n[nH]c(NCc2ccccc2OC)n1 | 2 | 1.6 | 0 | i
CCCNC(=O)c1ccc2c(c1)C1C3CCC(C3)C1C(c1ccccc1)N2 (stereo not given) | -45 | 2.6* | 46 | x
